Shown are actives, neighbours in structure and some others; about 0.91% of the full set was active somewhere.
TR SRC2 fluor cs – Total Fluorescence Counterscreen for Inhibitors of the Interaction of Thyroid Hormone Receptor and Steroid Receptor Coregulator 2. TRb/SRC2 Texas Red total fluorescence interference. Potency, µM (series often up to 106 µM), for the others: top-dose fluorescence change, negative = quenching. hit rate 0.29% among 280,000. AID 1479, 2009; active = well fitted curve in either direction with a large enough effect; inconclusive = small, poorly fitted or top-dose-only effect; also: % is scaled to controls: 0 for no effect and ±100 for the full control effect
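Human TRb ligand-binding domain at 0.6 uM with 20 nM Texas Red SRC2 peptide in Tris buffer containing 1 uM T3 and 5% DMSO, incubated with compound 5 h at ambient temperature. Total fluorescence (555/632 nm) calculated as parallel + 2 × perpendicular.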
RECQ1 inh-1 – qHTS Assay for Inhibitors of RecQ-Like Dna Helicase 1 (RECQ1). Potency, µM (titrated, usually from 57.3 µM), for inactives: at the top dose activity, negative = inhibition, actives largely listed as inhibitors. hit rate 0.54% among 240,000. RECQ1 DNA unwinding, red fluorescence kinetic read. ATP-dependent DNA helicase Q1 (Homo sapiens), P46063;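 also: plate controls were vehicle for no effect and no enzyme for full effect; nearly all actives have a fitted effect of over 30% in size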
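50 nM RECQ1T1 preincubated 15 min with compound in Tris pH 8.0 buffer with MgCl2, DTT, Tween-20 and 2.5 ug/ml poly(dI-dC); started with 200 nM TAMRA/BHQ-2 forked duplex and 2 mM ATP. Unwinding read as fluorescence (525/598 nm), two reads 2 h apart.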
TRb SRC2 PPI – qHTS for Inhibitors of the Interaction of Thyroid Hormone Receptor and Steroid Receptor Coregulator 2; hit rate 0.065% among 280,000; Potency, µM (titrated, usually from 106 µM), for inactives: at the highest dose activity change, negative = inhibition, hits mostly inhibitors; TRbeta-SRC2 peptide binding, fluorescence polarization; receptor liganded with 1 µM T3;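 also: plate controls were bound peptide for no effect and peptide without receptor for full effect; nearly all actives have a fitted effect of over 50% in size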
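Human TRb ligand-binding domain (0.6 uM) is mixed with 20 nM Texas Red SRC2 peptide and 1 uM T3; after compound addition and 5 hr at ambient temperature, polarization is measured and normalized to unbound and bound controls.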
APE1 inh-1 – qHTS Assay for Inhibitors of the Human Apurinic/apyrimidinic Endonuclease 1 (APE1) | DNA repair nuclease/redox regulator APEX1 (Homo sapiens), P27695 | recombinant APE1, TAMRA/BHQ-2 abasic DNA cleavage fluorescence | Potency, µM (titrated, usually from 65.8 µM), for the others: top-dose activity change, negative = inhibition, most hits filed as inhibitors | hit rate 0.35% among 350,000;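 also: plate controls were vehicle for no effect and reference inhibitor for full effect; nearly all actives have a fitted effect of over 55% in size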
Target sequence (P27695 whole entry, looked up): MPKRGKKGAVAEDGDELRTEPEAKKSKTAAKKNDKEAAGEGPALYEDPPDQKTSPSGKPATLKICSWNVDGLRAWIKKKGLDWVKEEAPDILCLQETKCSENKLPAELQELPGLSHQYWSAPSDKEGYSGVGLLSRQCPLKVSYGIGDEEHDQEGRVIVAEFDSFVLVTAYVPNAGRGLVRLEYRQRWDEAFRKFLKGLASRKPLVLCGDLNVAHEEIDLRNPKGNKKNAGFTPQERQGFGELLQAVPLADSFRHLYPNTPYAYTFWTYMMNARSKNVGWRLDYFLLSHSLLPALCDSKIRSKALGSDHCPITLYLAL
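Incision of a quenched TAMRA/BHQ-2 THF abasic-site duplex (50 nM) by 0.75 nM APE1, after 15 min compound preincubation, measured as fluorescence increase over three 60 s reads. Values normalized to buffer, DMSO and NSC13755 control wells.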
BLM helicase inh-1 – qHTS Assay for Inhibitors of Bloom's syndrome helicase (BLM); recombinant BLM DNA unwinding, fluorescence dequenching; Potency, µM (doses to about 56.1 µM), for the others: at the highest dose activity change, negative = inhibition, usual class: inhibitors; hit rate 0.2% among 350,000; AID 2528, 2010;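 also: plate controls were vehicle for no effect and no enzyme for full effect; nearly all actives have a fitted effect of over 35% in size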
WRN helicase inh-1 – qHTS for Inhibitors of WRN Helicase | Bifunctional 3'-5' exonuclease/ATP-dependent helicase WRN (Homo sapiens), Q14191 | WRN helicase unwinding, fluorescent forked duplex, kinetic | Potency, µM (top dose mostly 114 µM), without a hit: at the top dose activity change, negative = inhibition, most hits filed as inhibitors | hit rate 0.46% among 360,000 | AID 651768, 2012; also: % is scaled to controls: 0 for no effect and ±100 for the full control effect; nearly all actives have a fitted effect of over 55% in size
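WRN at 20 nM final preincubated with compound 15 min at room temperature; reaction started with 100 nM fluorophore/quencher forked duplex oligonucleotide and 2 mM ATP final. Unwinding followed kinetically by red fluorescence (ex 525, em 598 nm).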
DNA dye displace – Counterscreen for APE1 Inhibitors: Fluorescent Dye Displacement Assay; shares compounds with APE1 inh-1; DNA fluorescent dye displacement counterscreen, fluorescence; Potency, µM (highest dose often 28.5 µM), inactives show at the highest dose activity change, negative = inhibition, most hits filed as inhibitors; hit rate 7% among 480; AID 2564, 2010;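 also: loss of thiazole orange fluorescence as the dye is displaced from duplex DNA; 0% = ThO with dsDNA and no compound and -100% = ThO without dsDNA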
Endo IV inh – Counterscreen for APE1 Inhibitors: qHTS Assay for Inhibitors of Endonuclease IV; shares compounds with APE1 inh-1; E. coli Endo IV, fluorogenic AP-site DNA cleavage; Potency, µM (titrated, usually from 27.1 µM), inactives show at the highest dose activity change, negative = inhibition, usual class: inhibitors; hit rate 4% among 560; AID 2565, 2010;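 also: plate controls were uninhibited enzyme wells for no effect and no enzyme buffer wells for full effect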
APE1 inh-2 – Confirmation qHTS Assay for Inhibitors of the Human Apurinic/apyrimidinic Endonuclease 1 (APE1); shares compounds with APE1 inh-1; purified APE1, fluorogenic abasic-site DNA cleavage; Potency, µM (highest dose often 57.1 µM), without a hit: top-dose activity change, negative = inhibition, hits mostly inhibitors; hit rate 44% among 750; also: % is scaled to controls: 0 for no effect and ±100 for the full control effect; nearly all actives have a fitted effect of over 30% in size
APE1 FP – qHTS FP-Based Assay for Inhibitors of the Human Apurinic/apyrimidinic Endonuclease 1 (APE1) | shares compounds with APE1 inh-1 | APE1 binding to TAMRA-labelled double-stranded DNA, fluorescence polarization displacement | Potency, µM (series often up to 28.5 µM), without a hit: at the highest dose activity, negative = inhibition, most hits filed as inhibitors | hit rate 7% among 480; also: % is scaled to controls: 0 for no effect and ±100 for the full control effect
RECQ1 inh conf – Confirmation qHTS Assay for Inhibitors of RecQ-Like Dna Helicase 1 (RECQ1). shares compounds with RECQ1 inh-1. RECQ1 helicase DNA unwinding, fluorescence. Potency, µM (doses to about 229 µM), without a hit: top-dose activity change, negative = inhibition, hits mostly inhibitors. hit rate 28% among 610; also: % is scaled to controls: 0 for no effect and ±100 for the full control effect; nearly all actives have a fitted effect of over 45% in size
RECQ1 ADP FP – Counterscreen for RECQ1 Inhibitors: ADP Fluorescence Polarization Displacement Assay; shares compounds with RECQ1 inh-1; ADP fluorescence polarization displacement counterscreen; Potency, µM (highest dose often 228 µM), for the others: top-dose activity change, negative = inhibition, usual class: inhibitors; hit rate 27% among 530; AID 2711, 2010; also: % is scaled to controls: 0 for no effect and ±100 for the full control effect; nearly all actives have a fitted effect of over 45% in size
RECQ1 inh-2 – Confirmation qHTS Assay for Inhibitors of RecQ-Like Dna Helicase 1 (RECQ1) - Round 2 Cherry Picks | shares compounds with RECQ1 inh-1 | hit rate 15% among 1,100 | Potency, µM (highest dose often 119 µM), for inactives: at the top dose activity, negative = inhibition, actives largely listed as inhibitors | recombinant RECQ1 DNA unwinding, red fluorescence | AID 504841, 2011; also: % is scaled to controls: 0 for no effect and ±100 for the full control effect; nearly all actives have a fitted effect of over 50% in size
WRN helicase inh-2 – qHTS for Inhibitors of WRN Helicase: Confirmatory Assay for Cherry-picked Compounds; shares compounds with WRN helicase inh-1; WRN helicase DNA unwinding, fluorescence kinetic; Potency, µM (highest dose often 57.1 µM), for inactives: at the highest dose activity, negative = inhibition, usual class: inhibitors; hit rate 63% among 610; AID 720497, 2013; also: nearly all actives have a fitted effect of over 65% in size
TO displacement – qHTS for Inhibitors of WRN Helicase: Thiazole Orange DNA Binding Counterscreen | thiazole orange DNA binding displacement, fluorescence | Potency, µM (series often up to 57.1 µM), without a hit: top-dose activity change, negative = inhibition, hits mostly inhibitors | shares compounds with WRN helicase inh-1 | hit rate 10% among 610;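 also: drop in dye fluorescence marks compound binding to DNA; % is scaled to controls: 0 for no effect and ±100 for the full control effect; nearly all actives have a fitted effect of over 60% in size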
BLM helicase inh-2 – qHTS for Inhibitors of WRN Helicase: BLM Helicase Counterscreen for WRN Inhibitors | shares compounds with WRN helicase inh-1 | Recombinant BLM helicase DNA unwinding, red fluorescence | Potency, µM (top dose mostly 57.1 µM), inactives show at the highest dose activity change, negative = inhibition, usual class: inhibitors | hit rate 60% among 610; also: nearly all actives have a fitted effect of over 60% in size
Active calls of the source: *; ? = inconclusive; . = not tested or not shown; [ ] = dose if it differs, or a comment. Unless noted, calls follow the shape of the dose curve; as a rule, active = well fitted curve in the direction sought with a large enough effect; inconclusive = small, poorly fitted or top-dose-only effect, or another doubt; inactive = no such curve, though single readings can be large; an effect the other way counts as inactive or inconclusive. Potency is read from the fitted curve at half-maximal effect.

SMILES | TR SRC2 fluor cs | RECQ1 inh-1 | TRb SRC2 PPI | APE1 inh-1 | BLM helicase inh-1 | WRN helicase inh-1 | DNA dye displace | Endo IV inh | APE1 inh-2 | APE1 FP | RECQ1 inh-2 | WRN helicase inh-2 | TO displacement | BLM helicase inh-2 | others
CCn1c(CSc2nc3ccccc3s2)nnc1SCC(=O)c1ccc(O)c(O)c1 | -4% | 7.9µM* | 3% | 18µM* | -11% | ? | ? | 151% | ? | 8% | ? | 1.4µM* | 27µM* | ? | RECQ1 inh conf=14%[114 µM];RECQ1 ADP FP=?
O=C(O)c1cccc(-c2ccc(/C=c3/sc4nc5ccccc5n4c3=O)o2)c1 | -18% | ? | -1% | 10µM* | 28% | 40µM* | 6.3µM* | 8% | 5µM* | 7.9µM* | . | 4.8µM* | ? | 1.9µM*
Cc1cc(NC(=O)Cc2cccs2)no1 | -27% | 25µM* | 9% | 28µM* | ? | ? | ? | ? | 7.9µM* | -85% | ? | 8.6µM* | 24µM* | 0.96µM*
O=C1ON=C(c2ccccc2)/C1=C/c1ccco1 | -10% | ? | 3% | ? | 2% | ? | . | . | . | . | -25% | . | . | .
COc1cc2c(cc1OC)CN(C(=O)Nc1ccccc1Cl)CC2 | . | . | . | 44% | -6% | -11% | . | . | . | . | . | . | . | .
